According to PubChem BioAssay:
Active and inactive are the calls of the source.

Experiments:
[1] = small molecules captured by biotinylated probe aFSTL3 – biochemical, small-molecule microarray, fluorescence 635/667, stem cell growth factor project, primary screen (AID 1064); details: higher = more signal;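 note: measures binding of the biotinylated anti-FSTL3 antibody to printed compounds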
[2] = binders from COS7 lysate, DM2A8 probe, primary screen, torsin A project, cell lysate, small-molecule microarray, fluorescence 635/667 (AID 1065); details: higher = more signal, COS7 lysate expressing mutant human TOR1A
[3] = small molecules captured by biotinylated probe aFGF2 – biochemical, small-molecule microarray, fluorescence 635/667, stem cell growth factor project, primary screen (AID 1067); details: higher = more signal;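 note: measures binding of biotinylated aFGF2 protein to printed compounds on slides; z-score merges feature fluorescence and signal-to-noise across triplicate slides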
[4] = small molecules captured by biotinylated probe aFGF10 – biochemical, small-molecule microarray, fluorescence 635/667, stem cell growth factor project, primary screen (AID 1071); details: higher = more signal;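 note: score merges 667 nm spot intensity and signal to noise from triplicate slides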
[5] = target: Neurogenic locus notch homolog protein 2 (Homo sapiens) (UniProt Q04721); assay: small molecules binding Notch2 protein – biochemical, small-molecule microarray, 635 nm fluorescence, stem cell growth factors, primary screen (AID 1073); details: higher = more signal
Sequence of Neurogenic locus notch homolog protein 2 (Homo sapiens) (Q04721 whole entry, looked up, canonical isoform): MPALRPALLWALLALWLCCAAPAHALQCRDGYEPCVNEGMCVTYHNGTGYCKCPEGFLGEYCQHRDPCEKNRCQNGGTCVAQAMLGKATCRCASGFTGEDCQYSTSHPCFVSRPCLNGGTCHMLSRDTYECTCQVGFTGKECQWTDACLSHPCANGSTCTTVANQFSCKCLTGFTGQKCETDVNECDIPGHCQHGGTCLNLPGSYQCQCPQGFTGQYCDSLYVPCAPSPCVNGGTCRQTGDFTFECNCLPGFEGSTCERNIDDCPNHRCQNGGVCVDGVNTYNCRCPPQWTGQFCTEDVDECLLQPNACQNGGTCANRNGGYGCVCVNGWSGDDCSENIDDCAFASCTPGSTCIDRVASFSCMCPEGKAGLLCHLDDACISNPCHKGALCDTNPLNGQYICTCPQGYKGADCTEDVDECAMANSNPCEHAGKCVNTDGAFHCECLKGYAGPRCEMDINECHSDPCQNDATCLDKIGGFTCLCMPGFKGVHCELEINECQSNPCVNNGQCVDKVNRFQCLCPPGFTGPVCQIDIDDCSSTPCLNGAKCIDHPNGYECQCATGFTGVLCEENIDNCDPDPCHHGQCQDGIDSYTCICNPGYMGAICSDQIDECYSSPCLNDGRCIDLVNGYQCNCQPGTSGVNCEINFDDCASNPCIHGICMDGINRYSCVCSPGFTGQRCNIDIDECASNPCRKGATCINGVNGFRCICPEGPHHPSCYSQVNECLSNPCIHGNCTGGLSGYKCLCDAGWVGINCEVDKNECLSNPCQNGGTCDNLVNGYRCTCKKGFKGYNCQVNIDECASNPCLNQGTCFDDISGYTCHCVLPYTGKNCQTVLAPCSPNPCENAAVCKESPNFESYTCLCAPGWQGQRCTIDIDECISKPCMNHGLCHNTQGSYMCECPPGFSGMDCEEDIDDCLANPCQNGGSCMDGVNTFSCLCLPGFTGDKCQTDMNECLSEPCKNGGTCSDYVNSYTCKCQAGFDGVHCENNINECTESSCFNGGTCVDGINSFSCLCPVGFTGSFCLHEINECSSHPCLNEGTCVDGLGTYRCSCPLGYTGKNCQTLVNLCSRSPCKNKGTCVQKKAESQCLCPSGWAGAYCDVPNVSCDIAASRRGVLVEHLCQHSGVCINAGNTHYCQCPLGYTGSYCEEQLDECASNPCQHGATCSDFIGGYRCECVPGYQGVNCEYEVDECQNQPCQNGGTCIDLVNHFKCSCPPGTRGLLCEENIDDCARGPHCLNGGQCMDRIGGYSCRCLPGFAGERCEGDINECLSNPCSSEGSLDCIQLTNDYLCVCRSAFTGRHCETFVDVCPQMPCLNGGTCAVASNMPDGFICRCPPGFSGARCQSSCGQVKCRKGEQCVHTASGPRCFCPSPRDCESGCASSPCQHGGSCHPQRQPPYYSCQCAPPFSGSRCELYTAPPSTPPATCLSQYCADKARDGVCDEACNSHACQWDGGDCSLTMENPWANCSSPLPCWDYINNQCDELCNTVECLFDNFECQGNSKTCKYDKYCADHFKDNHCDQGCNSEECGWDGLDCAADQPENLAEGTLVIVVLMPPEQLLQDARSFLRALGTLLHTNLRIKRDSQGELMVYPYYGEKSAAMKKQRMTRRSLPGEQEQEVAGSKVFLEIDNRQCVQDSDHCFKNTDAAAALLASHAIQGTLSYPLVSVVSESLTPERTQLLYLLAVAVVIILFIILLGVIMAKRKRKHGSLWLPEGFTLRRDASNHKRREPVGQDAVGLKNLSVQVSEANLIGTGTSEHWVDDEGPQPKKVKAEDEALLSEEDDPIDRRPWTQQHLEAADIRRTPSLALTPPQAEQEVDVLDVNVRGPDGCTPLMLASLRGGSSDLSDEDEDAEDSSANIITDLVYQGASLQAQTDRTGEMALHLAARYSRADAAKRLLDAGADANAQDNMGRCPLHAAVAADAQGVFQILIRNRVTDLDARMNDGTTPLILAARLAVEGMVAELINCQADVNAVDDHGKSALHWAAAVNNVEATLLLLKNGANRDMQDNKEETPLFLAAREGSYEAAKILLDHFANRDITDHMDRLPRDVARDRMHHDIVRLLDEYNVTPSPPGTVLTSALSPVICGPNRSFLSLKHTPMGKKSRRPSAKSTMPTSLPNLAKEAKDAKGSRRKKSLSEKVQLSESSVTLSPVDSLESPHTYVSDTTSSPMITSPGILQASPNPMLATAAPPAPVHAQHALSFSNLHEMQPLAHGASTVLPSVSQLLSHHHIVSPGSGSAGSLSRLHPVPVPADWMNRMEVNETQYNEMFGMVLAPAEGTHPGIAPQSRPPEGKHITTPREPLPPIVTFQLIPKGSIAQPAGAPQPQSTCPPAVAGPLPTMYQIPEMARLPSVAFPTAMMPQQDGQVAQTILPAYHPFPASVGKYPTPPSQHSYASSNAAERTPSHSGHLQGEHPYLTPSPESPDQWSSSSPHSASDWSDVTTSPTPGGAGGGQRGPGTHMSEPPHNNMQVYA

[6] = target: Pro-neuregulin-1, membrane-bound isoform (Homo sapiens) (UniProt Q02297); assay: small molecules binding neuregulin-1 protein – biochemical, small-molecule microarray, fluorescence 635/667, psychiatric disease protein project, primary screen (AID 1075); details: NRG1 binding, 635 nm fluorescence, higher = more signal;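 note: score combines 667 nm spot fluorescence with signal to noise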
Sequence of Pro-neuregulin-1, membrane-bound isoform (Homo sapiens) (Q02297 whole entry, looked up, the tested form may be a part, canonical isoform): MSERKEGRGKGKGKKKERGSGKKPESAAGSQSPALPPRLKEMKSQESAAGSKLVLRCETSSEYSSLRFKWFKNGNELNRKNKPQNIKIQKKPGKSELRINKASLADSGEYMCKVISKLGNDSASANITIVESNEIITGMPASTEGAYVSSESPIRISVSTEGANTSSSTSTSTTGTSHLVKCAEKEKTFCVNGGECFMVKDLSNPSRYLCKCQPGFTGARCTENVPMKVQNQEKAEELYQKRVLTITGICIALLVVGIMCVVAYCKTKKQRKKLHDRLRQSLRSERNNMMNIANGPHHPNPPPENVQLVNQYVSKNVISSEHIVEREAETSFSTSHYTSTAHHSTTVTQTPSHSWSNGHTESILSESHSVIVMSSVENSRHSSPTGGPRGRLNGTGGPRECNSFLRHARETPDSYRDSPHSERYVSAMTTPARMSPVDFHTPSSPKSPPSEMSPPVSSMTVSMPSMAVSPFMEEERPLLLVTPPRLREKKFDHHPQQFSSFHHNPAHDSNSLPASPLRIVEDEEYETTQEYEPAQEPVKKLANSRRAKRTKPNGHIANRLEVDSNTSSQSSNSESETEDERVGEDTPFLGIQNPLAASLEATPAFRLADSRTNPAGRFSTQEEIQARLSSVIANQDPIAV

[7] = system: Neuregulin-1 EGF-like domain; assay: small molecules binding NRG1 EGF domain – biochemical, small-molecule microarray, 635 nm fluorescence, primary screen (AID 1081); details: higher = more signal;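 note: binding of the protein to compounds printed on small-molecule microarray slides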
[8] = FRG1 expression reporter modulators in myotubes – cell-based, C2C12 myotubes, firefly/Renilla luciferase, luminescence, FRG1 inhibition for FSHD, primary screen (AID 1084); details: FRG1 promoter luciferase, higher = more signal, called active from +8 up or from −8 down
[9] = small molecules captured by biotinylated probe aFST – biochemical, small-molecule microarray, fluorescence 635/667, stem cell growth factor project, primary screen (AID 1086); details: higher = more signal;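 note: score merges 667 nm fluorescence with signal-to-noise of each printed compound spot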
[10] = binders of probe aHhip on microarray, primary screen, stem cell growth factor project, biochemical, small-molecule microarray, fluorescence 635/667 (AID 1087); details: higher = more signal;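 note: score merges spot fluorescence at 667nm with spot signal to noise ratio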

Compound | composite z-score [1] | composite z-score [2] | composite z-score [3] | composite z-score [4] | composite z-score [5] | composite z-score [6] | composite z-score [7] | z-score [8] | composite z-score [9] | composite z-score [10]
COC(=O)[C@@]1(Cc2ccc(F)cc2)[C@H]2c3cc(C(=O)N(C)C)n(CCc4ccc(O)c(O)c4)c3C[C@H]2CN1C(=O)c1ccccc1 | -0.0383 | -0.134 | 0.187 | 0.876 | 1.68 | 0.562 | 1 | 0.115 (inactive) | 0.662 | -0.374
CC(C)(C)N1CC=CC23O[C@@H]4/C=C\CCCOC(=O)C4[C@H]2C(=O)N(CCCCCO)[C@@H]3C1=O (stereo not given in full) | 1.26 | -0.406 | -0.227 | -0.668 | -0.545 | -0.229 | -0.448 | -0.106 (inactive) | -1.09 | 0.176
COC(=O)[C@@]1(Cc2ccc(F)cc2)[C@H]2c3cc(C(=O)N4CCCC4)n(CCc4ccccn4)c3C[C@H]2CN1C(=O)c1ccccc1 | 0.319 | -0.439 | 0.165 | 0.124 | 1.43 | 1.8 | 1.4 | 1.23 (inactive) | 0.858 | -0.201
CC(C)C[C@H]1NC(=O)C([C@@H](C)OCc2ccccc2)NC(=O)[C@@]23C(=O)N[C@@H](Cc4ccccc4)C2[C@H](C)[C@@]2(C)O[C@H]2C3/C=C/C/C=C\CNC1=O (stereo not given in full) | -0.61 | 0.583 | -0.0712 | 0.775 | 0.831 | 1.21 | 1.06 | 2.71 (inactive) | 0.517 | 3.36
C[C@@H]1NC(=O)C([C@@H](C)OCc2ccccc2)NC(=O)[C@@]23C(=O)N[C@@H](Cc4ccccc4)C2[C@H](C)[C@@]2(C)O[C@H]2C3/C=C/C/C=C\CNC1=O (stereo not given in full) | -0.439 | -0.328 | -0.0578 | 0.341 | -0.0879 | 0.671 | 0.503 | -0.116 (inactive) | -0.502 | -0.236
COC(=O)[C@@]1(Cc2ccc(OC)cc2)[C@H]2c3cc(C(=O)N4CCCC4)n(CCn4cc([N+](=O)[O-])nc4C)c3C[C@H]2CN1C(=O)c1ccccc1 | 2.45 | 2 | 0.861 | 1.25 | 1.5 | 1.58 | 1.31 | 2.02 (inactive) | 2.71 | 3.56
CN(C)CCCNC(=O)[C@@H]1c2ccccc2C(=O)N(Cc2ccccc2C(F)(F)F)[C@H]1c1ccc(CO)cc1 | 1 | -0.335 | -0.0416 | -0.702 | -1.03 | 1.01 | -0.23 | -1.28 (inactive) | -0.0464 | -0.149
O=C(NCC(O)CO)[C@@]1(CCS(=O)(=O)c2ccccc2)N=C(c2ccc(OCCCO)cc2)O[C@H]1c1ccccc1 (stereo not given in full) | 0.715 | 0.965 | 0.123 | 0.223 | 0.429 | 1.96 | 1.33 | 2.37 (inactive) | 0.544 | 0.0302
CC(C)=CCCC(C)=CC(O)C1C=CC2C(=O)NC(=O)C2N1Nc1ccccn1 (stereo not given) | -0.631 | 1.6 | 0.059 | 1.16 | 1.57 | 0.966 | 1.23 | -0.385 (inactive) | 1.21 | -0.109
O=C1N(Cc2ccccc2)c2ccccc2C[C@@]12COC(c1ccc(OCCCO)cc1)=N2 | 0.689 | 0.445 | -0.0592 | 0.979 | 0.984 | 1 | 1.23 | -1.14 (inactive) | 0.361 | -0.0237
COC(=O)C(CC#Cc1ccc2c(c1)[C@]1(C(=O)N2)[C@H](c2ccc(OCCO)cc2)N2[C@H](c3ccccc3)[C@H](c3ccccc3)OC(=O)[C@H]2[C@@H]1C(=O)N1CCCCCCC1)C(=O)OC | 3.41 | 1.91 | 0.826 | 1.21 | 1.14 | 1.93 | 1.27 | -0.378 (inactive) | 3.21 | 1.45
CC(C)(C)N1CC=CC23O[C@@H]4C=CCCOC(=O)C4[C@H]2C(=O)N(CCCCCCO)[C@@H]3C1=O (stereo not given in full) | -0.0477 | -1.39 | -0.0628 | 0.0493 | -0.615 | 1.36 | 1.56 | 0.908 (inactive) | -0.0273 | -0.236
O=C1[C@H]2C=C(I)[C@H](C[C@@H]2c2ccccc2)[C@@]12CO2 | -0.372 | -0.0809 | -0.104 | -0.142 | 0.0878 | -0.165 | -0.507 | 1.55 (inactive) | 0.281 | -0.214
C[N+](C)(C)CCCCNC(=O)[C@H]1C[C@H]2C(=O)N[C@@H](Cc3ccccc3)C(=O)N2[C@H]1c1cccc(OCCO)c1 | -0.397 | 1.29 | -0.0375 | 1.21 | 0.641 | 1.06 | 1.36 | 2.28 (inactive) | 0.435 | 0.0373
Cc1ccc(S[C@]2(C(=O)NC3CC3)CC(=O)N(C(C)C)[C@@H]2c2ccc(CO)cc2I)cc1 | -0.113 | 0.38 | -0.0234 | 0.0084 | -0.372 | 1.89 | 1.07 | -0.0443 (inactive) | 0.933 | -0.318
[N-]=[N+]=Nc1ccccc1C[C@]1(C(=O)N2CCOCC2)N=C(c2ccc(OCCCO)cc2)O[C@H]1c1ccccc1N=[N+]=[N-] | -0.214 | 1.05 | 0.119 | 0.499 | 1.5 | 1.68 | 1.36 | -2.32 (inactive) | 1.53 | -0.0237

Compound | composite z-score [1] | composite z-score [2] | composite z-score [3] | composite z-score [4] | composite z-score [5] | composite z-score [6] | composite z-score [7] | z-score [8] | composite z-score [9] | composite z-score [10]
C=C1C(=O)C=C2CN(C(=O)c3ccccc3)[C@@](Cc3ccc(OC)cc3)(C(=O)OC)[C@@H]12 | 0.53 | 0.442 | 0.369 | 1.01 | 1.72 | 2.09 | 1.29 | 2.08 (inactive) | 0.924 | 0.212
COCCOC(=O)N1C(=O)[C@@]2(c3ccccc31)[C@H](C(=O)N1CCN(c3ncccn3)CC1)[C@H]1C(=O)O[C@H](c3ccccc3)[C@H](c3ccccc3)N1[C@@H]2c1ccccc1OCCO | -0.287 | 0.514 | 0.168 | 0.7 | 0.827 | 0.111 | 1.13 | -1.12 (inactive) | 0.244 | -0.0919
NCCCCCCNC(=O)[C@@H]1C[C@@H]2C(=O)N3CCC[C@H]3C(=O)N2[C@@H]1c1cccc(OCCO)c1 | 1.14 | 0.957 | -0.0347 | 0.361 | 0.0828 | 1.58 | 1.36 | 1.52 (inactive) | 0.492 | 0.249
CCCC[C@H]1C[C@@H]1[C@@H]1N(C(C)=O)[C@H](c2cccc(OC)c2)CC12CC2 | 0.116 | -0.303 | -0.0235 | 0.186 | 0.798 | -0.106 | -0.175 | 1.8 (inactive) | 0.657 | -0.0645
COC(=O)[C@@]1(Cc2ccccc2)[C@H]2c3cc(C(=O)N4CCCC4)n(Cc4ccc(OC)c(OC)c4)c3C[C@H]2CN1C(=O)c1ccccc1 | 0.439 | 0.411 | 0.141 | 0.605 | 1.77 | 2.16 | 1.4 | 0.626 (inactive) | 1.88 | 0.857
C=CCOC(=O)[C@@H]1[C@H]2C(=O)O[C@H](c3ccccc3)[C@H](c3ccccc3)N2[C@H](c2ccc(OCCOC(=O)[C@H]3C[C@H]4C(=O)N5CCC[C@H]5C(=O)N4[C@H]3c3cccc(OCCO)c3)cc2)[C@@]12C(=O)Nc1ccc(I)cc12 | -0.0333 | 0.546 | -0.0538 | 0.441 | 0.596 | 0.499 | 1.2 | 1.67 (inactive) | 0.182 | -0.0767
COC(=O)[C@@]1(Cc2ccc(OC)cc2)[C@H]2c3cc(C(=O)N(C)C)[nH]c3C[C@H]2CN1C(=O)c1ccccc1 | -0.231 | -0.884 | 0.0992 | 0.304 | 0.793 | 0.882 | 0.977 | 1.04 (inactive) | 0.019 | -0.0905
COc1ccc([Si](C)(C)[C@@H]2[C@@H](CC(=O)N3Cc4ccccc4C[C@H]3CO)O[C@]3(C(=O)N(Cc4ccc(N5CCOC5=O)cc4)c4ccccc43)[C@H]2C)cc1 | -0.169 | 0.669 | -0.178 | 0.284 | 0.405 | 1 | 1.09 | -2.85 (inactive) | 0.27 | 0.0274
O=C(NCc1ccc(F)cc1)[C@H]1C[C@H]2C(=O)N3CCC[C@H]3C(=O)N2[C@H]1c1ccc(O)cc1 | 0.883 | -0.554 | -0.195 | -0.216 | -0.428 | 0.192 | 0.49 | -0.29 (inactive) | -0.819 | -0.0772
C[C@]1(C(=O)O)c2ccccc2C(=O)N(Cc2cc(F)cc(C(F)(F)F)c2)[C@H]1c1ccc(CO)cc1 | -0.25 | -0.205 | -0.0887 | 0.0859 | 0.361 | 0.233 | 0.936 | -0.163 (inactive) | 0.436 | -0.268
C=CCOC(=O)[C@@H]1[C@H]2C(=O)O[C@H](c3ccccc3)[C@H](c3ccccc3)N2[C@H](c2ccc(OCCOC(=O)[C@H]3C[C@H]4C(=O)NCC(=O)N4[C@H]3c3cccc(OCCO)c3)cc2)[C@@]12C(=O)Nc1ccc(I)cc12 | -0.0708 | 0.727 | -0.0383 | -0.0265 | 0.593 | 1.16 | 1.23 | 0.779 (inactive) | 0.275 | -0.0296
C=CC[C@@]1(C(=O)N(C)C)N=C(c2ccc(OCCCO)cc2)O[C@@H]1c1ccccc1CN=[N+]=[N-] | 0.151 | 0.448 | -0.0004 | 1.01 | 1.61 | 1.68 | 1.17 | -2.64 (inactive) | 1.18 | 0.0373
CCOC(=O)C[C@H]1[C@H](OC(=O)c2ccccc2-c2ccccc2)[C@@H](NC(=O)C2CCCCC2)c2cc(OCCCO)ccc2N1C(=O)c1ccc2ccccc2n1 | -0.484 | 0.0817 | -0.0594 | 0.53 | 0.813 | 0.388 | 0.825 | 0.396 (inactive) | 0.512 | -0.0296
O=C(O)[C@H](Cc1ccccc1)n1cc(C2(O)CCCCC2)nn1 | -0.44 | 0.444 | -0.103 | 0.262 | -0.0666 | 0.0741 | 0.993 | 1.64 (inactive) | 0.163 | -0.0645
COC(=O)[C@]1(Cc2ccccc2)N=C(c2ccc(OCCCO)cc2)O[C@@H]1c1ccccc1CN=[N+]=[N-] | 0.278 | -0.235 | -0.0266 | -0.214 | 0.582 | 0.718 | 1.29 | 1.48 (inactive) | 0.693 | -0.134
CN(C)CCCCNC(=O)[C@H]1C[C@H]2C(=O)N3CCC[C@H]3C(=O)N2[C@H]1c1cccc(OCCO)c1 | 0.429 | 0.76 | -0.0386 | 0.0348 | -0.182 | 1.94 | 1.28 | 3.81 (inactive) | 0.081 | 0.565
